Screening data: PubChem, several laboratories
MCL1 BIM primary: disrupts human MCL1 binding to BIM-BH3 peptide; Q07820; GST-MCL1 / FITC-Bim-BH3 fluorescence polarization; inhibition, % at 10.9 µM; actives 0.68% (n = 320,000); AID 2057;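 active means inhibition above the mean inhibition of all tested compounds plus 3 SD, set per campaign, cut at about 40% in these data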;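 further: 0% = DMSO wells and 100% = unlabeled Bim-BH3 peptide control; higher means more loss of mP so more displacement of Bim peptide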
Target sequence (Q07820 whole entry, looked up): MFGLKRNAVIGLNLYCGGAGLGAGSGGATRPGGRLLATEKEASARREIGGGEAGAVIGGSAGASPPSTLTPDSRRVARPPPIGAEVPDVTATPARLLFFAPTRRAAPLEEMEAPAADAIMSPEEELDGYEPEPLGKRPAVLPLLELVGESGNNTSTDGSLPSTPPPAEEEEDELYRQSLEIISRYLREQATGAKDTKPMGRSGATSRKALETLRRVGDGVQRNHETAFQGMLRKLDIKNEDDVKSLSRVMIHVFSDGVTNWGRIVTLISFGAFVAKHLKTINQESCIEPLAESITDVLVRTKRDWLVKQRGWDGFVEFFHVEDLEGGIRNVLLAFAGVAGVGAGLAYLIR
Mcl1-Bid inh: disrupts binding of human Mcl-1 to Bid peptide. Q07820. TR-FRET Mcl-1/Bid-Dy647 peptide binding, 1536-well. inhibition, % at 21.7 µM. actives 0.97% (n = 220,000). AID 1021;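 active means compounds that cut the binding signal by more than half at the single screening dose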;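 further: His-tagged Mcl-1 with europium anti-His antibody binding Bid BH3 peptide; 0% = Mcl-1 plus peptide wells and 100% = peptide-only wells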
L929 necroptosis: L929 zVAD cell death inhibition | viability rescue, % at 10 µM | L929 zVAD necroptosis rescue, ATP luminescence, 24 h; with zVAD 60 µM | actives 0.38% (n = 220,000);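 active means activation, scaled between plate controls, above about 75%, limit read from the data; inactive means activation under that limit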;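 further: 0% = zVAD with DMSO and 100% = DMSO alone without zVAD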
Mcl1-Noxa inh: Mcl-1/Noxa interaction inhibition. Q07820. TR-FRET Mcl-1/Noxa peptide binding, 2 h. inhibition, % at 21.7 µM. actives 1.5% (n = 220,000). AID 1022;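 active means compounds that cut the protein-peptide binding signal by more than 50% relative to plate controls in a single-dose test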;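 further: His-tagged Mcl-1 with rhodamine Noxa BH3 peptide and terbium anti-His antibody; 0% = Mcl-1 plus Noxa peptide wells and 100% = peptide-only wells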
Bim-Mcl-1: inhibitors of Bim-Mcl-1 interaction, human. Q07820. Bead-based flow cytometry, Bim peptide-Mcl-1 binding. inhibition, % at 10 µM. actives 0.1% (n = 190,000). AID 1009; in the data active means inhibition above about 40%;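 further: 0% = no compound tracer wells and 100% = peptide blocker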
TNF death inh: inhibitors of TNF-alpha induced necroptosis in Jurkat FADD-/- cells. Jurkat FADD-/- TNF necroptosis rescue, ATP luminescence, 24 h; 0 = TNF only, 100 = no-TNF cells. activation (protection from cell death), % at 10 µM. actives 0.068% (n = 220,000). AID 463075;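 active means activation, meaning protection from cell death, of at least 50% relative to plate controls; inactive means activation below 50%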;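 further: necroptosis triggered by 40 ng/mL TNF-alpha added together with compound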
An asterisk follows results filed as active. Compounds with a hit are over-represented: about 2.4% of the library has one in this group of screens.

What do the screens show for `COc1ccccc1-c1nc(SCC(=O)N(C)c2ccccc2)c2c(=O)n(C)c(=O)n(C)c2n1`?
MCL1 BIM primary: 2; Mcl1-Bid inh: 57*; L929 necroptosis: -1; Mcl1-Noxa inh: 35; Bim-Mcl-1: 0; TNF death inh: 0

How did CNc1ccc(Br)cc(C(=O)/C=C/c2cccc(OC)c2)c1=O do in these assays?
MCL1 BIM primary: 11; Mcl1-Bid inh: 1; L929 necroptosis: -1; Mcl1-Noxa inh: 81*; Bim-Mcl-1: 8; TNF death inh: -14

How did CCOc1ccc(CNc2ccc(N3CCCC3)cc2)cc1 do in these assays?
MCL1 BIM primary: 12; Mcl1-Bid inh: -29; L929 necroptosis: -1; Mcl1-Noxa inh: 66*; Bim-Mcl-1: 6; TNF death inh: -12

Results for CCOc1ccccc1Nc1nc(-c2sc(NC(=O)c3ccc([N+](=O)[O-])cc3)nc2C)cs1 ?
MCL1 BIM primary: 5; Mcl1-Bid inh: 96*; L929 necroptosis: 0; Mcl1-Noxa inh: 86*; Bim-Mcl-1: -1; TNF death inh: -5

Results for CSc1ccc(CN2CCCC(CNC(=O)c3ccc(F)cc3)C2)cc1 (stereo not given) ?
MCL1 BIM primary: 4; Mcl1-Bid inh: -45; L929 necroptosis: 0; Mcl1-Noxa inh: 20; Bim-Mcl-1: -2; TNF death inh: 2

How did COc1ccccc1NC(=O)c1ccc(COc2ccc3c(c2)CCC3)cc1 do in these assays?
MCL1 BIM primary: -6; Mcl1-Bid inh: 2; L929 necroptosis: 2; Mcl1-Noxa inh: 0; Bim-Mcl-1: -5; TNF death inh: 2

How did CC(C)CCC(CCN1CCOCC1)c1ccc2c(c1)OCO2 (stereo not given) do in these assays?
MCL1 BIM primary: 6; Mcl1-Bid inh: 7; L929 necroptosis: -1; Mcl1-Noxa inh: 27; Bim-Mcl-1: -6; TNF death inh: 1

Results for Cc1cc(NS(=O)(=O)c2ccc(NC(=O)c3cc4cc(Br)ccc4oc3=O)cc2)no1 ?
MCL1 BIM primary: 3; Mcl1-Bid inh: 57*; L929 necroptosis: 57; Mcl1-Noxa inh: -11; Bim-Mcl-1: -4; TNF death inh: 0

What do the screens show for `O=C(O)CCNS(=O)(=O)c1cccc2nsnc12`?
MCL1 BIM primary: -2

How did CCNS(=O)(=O)c1ccc(CCC(=O)NCc2ccccc2)cc1 do in these assays?
MCL1 BIM primary: 11; Mcl1-Bid inh: -32; L929 necroptosis: 0; Mcl1-Noxa inh: 4; Bim-Mcl-1: 0; TNF death inh: 1

Results for CCC(C(=O)Nc1cccnc1)n1c(=O)[nH]c2ccccc2c1=O (stereo not given) ?
MCL1 BIM primary: -1

How did CSc1ccc(C2N=C(c3ccccc3)NO2)cc1 (stereo not given) do in these assays?
MCL1 BIM primary: 6

How did Cc1nnc(NC(=O)c2sc3nc(-c4cccs4)cc(C(F)(F)F)c3c2N)s1 do in these assays?
MCL1 BIM primary: 8; Mcl1-Bid inh: 45; L929 necroptosis: 0; Mcl1-Noxa inh: 98*; Bim-Mcl-1: 2; TNF death inh: -1

Results for Cc1ccc(N2CCN(/N=C/C3=C(N4CCOCC4)C(=C\c4ccccc4)/CC3)CC2)cc1 ?
MCL1 BIM primary: 1; Mcl1-Bid inh: -24; L929 necroptosis: 0; Mcl1-Noxa inh: -3; TNF death inh: 5

What do the screens show for `COc1ccccc1N1CCN(/N=C/c2cc(OC)c(O)c(OC)c2)CC1`?
MCL1 BIM primary: 22; Mcl1-Bid inh: -49; L929 necroptosis: 0; Mcl1-Noxa inh: 54*; Bim-Mcl-1: -7; TNF death inh: 0

What do the screens show for `CCN(c1ccc(C(=O)CSc2nnc(C3CC3)n2C2CC2)cc1)S(C)(=O)=O`?
MCL1 BIM primary: -10

What do the screens show for `CC(=O)c1cccc(NC(=O)Nc2cccs2)c1`?
MCL1 BIM primary: 5; Mcl1-Bid inh: -21; L929 necroptosis: 15; Mcl1-Noxa inh: 3; Bim-Mcl-1: -5; TNF death inh: 1

Results for C#CCOCCOCCOCCNc1nc(N2CCN(C(=O)[C@H](CCCCN)n3cc([C@@H](N)CC(C)C)nn3)CC2)nc(N2CCN(C(=O)[C@H](Cc3cc4ccccc4[nH]3)n3cc([C@@H](N)Cc4ccc(O)cc4)nn3)CC2)n1 ?
MCL1 BIM primary: -2; Mcl1-Bid inh: 60*; L929 necroptosis: -1; Mcl1-Noxa inh: 37; Bim-Mcl-1: 1; TNF death inh: 2

How did O=C(O)c1ccccc1N/N=C/C1=C(N2CCOCC2)C(=C\c2ccccc2)/CC1 do in these assays?
MCL1 BIM primary: 12; Mcl1-Bid inh: -42; L929 necroptosis: 3; Mcl1-Noxa inh: 63*; TNF death inh: 0

Results for CCOC(=O)c1cc(C#N)c(N2CCCNCC2)nc1C(F)(F)F ?
MCL1 BIM primary: 13

What do the screens show for `CCN1CCCc2cc(CN(CCN3CCOCC3)C(=S)Nc3ccc(C)cc3)ccc21`?
MCL1 BIM primary: -1; Mcl1-Bid inh: -94; L929 necroptosis: 1; Mcl1-Noxa inh: 69*; Bim-Mcl-1: -2; TNF death inh: 1

Results for CCC(C)c1ccc(N(CC(=O)NC(C)(C)C)C(=O)CNC(=O)c2cccs2)cc1 (stereo not given) ?
MCL1 BIM primary: 1

What do the screens show for `Oc1cccc(/C=N/NC(=S)Nc2cccnc2)c1O`?
MCL1 BIM primary: 11; Mcl1-Bid inh: -89; L929 necroptosis: 1; Mcl1-Noxa inh: 66*; Bim-Mcl-1: -7; TNF death inh: -8

What do the screens show for `O=S(=O)(Nc1nccs1)c1ccc(Nc2nnc(-c3ccccc3)c3ccccc23)cc1`?
MCL1 BIM primary: -5; Mcl1-Bid inh: 16; L929 necroptosis: 2; Mcl1-Noxa inh: 68*; Bim-Mcl-1: -5; TNF death inh: -1

Results for C=CCn1c(C)cc(C(=O)Cn2ncc(Cl)c(Cl)c2=O)c1C ?
MCL1 BIM primary: 26; Mcl1-Bid inh: -76; L929 necroptosis: 46; Mcl1-Noxa inh: 86*; Bim-Mcl-1: -5; TNF death inh: -14

What do the screens show for `O=C(Nc1ccc(O)c(-c2nc3ccccc3s2)c1)c1cccs1`?
MCL1 BIM primary: 1; Mcl1-Bid inh: -56; L929 necroptosis: 1; Mcl1-Noxa inh: -217; Bim-Mcl-1: 0; TNF death inh: 3

What do the screens show for `O=C(N/N=C/c1ccc(O)c(O)c1)c1cccc(S(=O)(=O)N2CCCCC2)c1`?
MCL1 BIM primary: 19; Mcl1-Bid inh: -21; L929 necroptosis: 2; Mcl1-Noxa inh: 56*; Bim-Mcl-1: 0; TNF death inh: -2

How did COc1cc(NS(=O)(=O)c2ccc(NC(=S)NC(=O)c3sc4ccccc4c3Cl)cc2)nc(OC)n1 do in these assays?
MCL1 BIM primary: 8; Mcl1-Bid inh: 66*; L929 necroptosis: 1; Mcl1-Noxa inh: 69*; Bim-Mcl-1: -4; TNF death inh: 3

How did Cc1occc1C(=O)N1CCN(S(=O)(=O)c2ccccc2)CC1 do in these assays?
MCL1 BIM primary: 6

What do the screens show for `Cc1ccc(-c2c(=O)n(OCc3ccccn3)c3ccccc3[n+]2[O-])cc1`?
Mcl1-Bid inh: -11; L929 necroptosis: 0; Mcl1-Noxa inh: -13; Bim-Mcl-1: -4; TNF death inh: -2

How did O=C(O)CC1(c2ccc(F)cc2)C2CC3CC(C2)CC1C3 (stereo not given) do in these assays?
MCL1 BIM primary: 5

Results for O=C1NC(=Nc2ccc3ccccc3c2)S/C1=C/c1ccco1 ?
MCL1 BIM primary: 13; Mcl1-Bid inh: -66; L929 necroptosis: 0; Mcl1-Noxa inh: 64*; Bim-Mcl-1: 2; TNF death inh: -3
